Assay results as given in PubChem BioAssay (EPA / NIEHS).
“And” between values parts separate entries of the source, which are not always exact repeats. Equal values may be shown once. Where a structure was tested more than once in an assay, its records may differ in their call. The source made the active and inactive calls. Rule for the calls: active = hit-call score of the fitted dose curve at least 0.9, where 1 is the maximum; inactive = score below 0.9.

Key:
[1] = ATG_EGR_CIS: Attagene CIS-FACTORIAL HepG2 Assay for human Early Growth Response 1 (EGR1) (AID 2282938); settings: HepG2 Attagene CIS-FACTORIAL EGR reporter mRNA; actives raise or lower the signal
How it was run: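 After 24 h compound exposure, RNA from reporter-transfected HepG2 cells was reverse-transcribed, PCR-amplified, fluorescently labelled and resolved by capillary electrophoresis. EGR1 reporter transcript changes, up or down, were fitted against DMSO, reflecting endogenous transcription-factor activity.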

[2] = ATG_M_19_CIS: Attagene CIS-FACTORIAL HepG2 Assay for M19 Transcription Factor (Internal Marker) (AID 2282939); settings: HepG2 Attagene CIS-FACTORIAL M19 internal marker reporter; actives raise or lower the signal
How it was run: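 In this multiplexed cell assay, transiently transfected HepG2 reporter units report endogenous transcription-factor activity; after 24 hours of treatment, labelled reporter cDNA fragments are quantified by capillary electrophoresis and fitted bidirectionally against DMSO.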

[3] = ATG_Ets_CIS: Attagene CIS-FACTORIAL HepG2 Assay for human Erythroblast Transformation Specific (ETS) (AID 2282941); settings: HepG2 ETS cis-reporter transcription; AC50: actives raise or lower the signal unless noted; outcome: actives raise or lower the signal unless noted
How it was run: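 After transient cis-reporter transfection, HepG2 cells receive test chemical for 24 h. Reporter mRNA levels, measured by RT-PCR and capillary electrophoresis fluorescence, are analysed bidirectionally relative to the DMSO baseline.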

[4] = target: Hepatocyte nuclear factor 3-beta (Homo sapiens) (UniProt Q9Y261); experiment: ATG_FoxA2_CIS: Attagene CIS-FACTORIAL HepG2 Assay for human Forkhead box A2 (FOXA2) (AID 2282942); settings: HepG2 cis-reporter transcription factor activity, 24 h; actives raise or lower the signal
Sequence of Hepatocyte nuclear factor 3-beta (Homo sapiens) (Q9Y261 whole entry, looked up): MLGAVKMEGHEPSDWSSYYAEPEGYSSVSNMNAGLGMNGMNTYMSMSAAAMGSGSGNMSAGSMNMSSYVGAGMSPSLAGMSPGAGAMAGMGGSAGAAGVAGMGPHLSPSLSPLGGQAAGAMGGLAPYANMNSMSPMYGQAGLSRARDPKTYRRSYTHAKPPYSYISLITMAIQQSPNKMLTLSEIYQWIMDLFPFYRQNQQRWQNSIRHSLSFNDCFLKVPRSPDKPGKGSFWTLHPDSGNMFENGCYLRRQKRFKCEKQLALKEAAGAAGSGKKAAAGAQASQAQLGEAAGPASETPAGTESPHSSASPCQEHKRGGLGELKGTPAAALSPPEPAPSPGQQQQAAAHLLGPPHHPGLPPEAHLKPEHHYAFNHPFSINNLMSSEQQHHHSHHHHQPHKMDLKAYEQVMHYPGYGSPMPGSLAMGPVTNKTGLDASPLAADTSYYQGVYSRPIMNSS
How it was run: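 Endogenous transcription factor activity is captured via cis-element-driven reporter transcripts in transfected HepG2. Total RNA taken at 24 h post-dosing; labelled RT-PCR products resolved by capillary electrophoresis. Gain or loss fitted versus DMSO.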

[5] = ATG_GATA_CIS: Attagene CIS-FACTORIAL HepG2 Assay for human GATA Binding Protein (AID 2282944); settings: HepG2 GATA cis-element reporter, Attagene multiplex mRNA; actives raise or lower the signal
How it was run: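 Measures endogenous transcription factor-driven reporter mRNA in HepG2 cells transiently carrying cis-regulated constructs. 24 h dosing; RNA via oligo(dT) reverse transcription, PCR, HpaI digestion, capillary electrophoresis; fitted relative to DMSO.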

[6] = ATG_GLI_CIS: Attagene CIS-FACTORIAL HepG2 Assay for human Zinc Finger Protein GLI1 (AID 2282945); settings: HepG2, Attagene cis-factorial reporter mRNA, GLI element; actives raise or lower the signal
How it was run: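 HepG2 cells transiently transfected with cis-promoter multiplexed reporter units report endogenous transcription factor activity. After 24 h chemical exposure, reporter mRNA was quantified by RT-PCR, 6-FAM labelling, HpaI digestion and capillary electrophoresis, with bidirectional fitting against DMSO.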

[7] = ATG_M_32_CIS: Attagene CIS-FACTORIAL HepG2 Assay for M32 Transcription Factor (Internal Marker) (AID 2282949); settings: HepG2 Attagene cis-factorial M32 reporter, mRNA; actives raise or lower the signal;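 note: background control marker of the multiplexed CIS panel rather than a real target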
How it was run: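 Following 24 h chemical exposure of HepG2 cells transiently expressing cis-promoter reporter constructs, reporter transcript levels were determined by RT-PCR with fluorescent labelling and capillary electrophoresis, then fitted bidirectionally against DMSO.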

[8] = ATG_M_06_CIS: Attagene CIS-FACTORIAL HepG2 Assay for M06 Transcription Factor (Internal Marker) (AID 2282950); settings: HepG2 Attagene CIS-FACTORIAL M06 internal marker reporter; actives raise or lower the signal
How it was run: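 One of many multiplexed endpoints: HepG2 reporter mRNA after 24 h dosing, detected by RT-PCR and capillary electrophoresis fluorescence; gain or loss of signal analysed against DMSO.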

[9] = target: Hypoxia-inducible factor 1-alpha (Homo sapiens) (UniProt Q16665); experiment: ATG_HIF1a_CIS: Attagene CIS-FACTORIAL HepG2 Assay for human Hypoxia Inducible Factor 1 (HIF1A) (AID 2282951); settings: HepG2 Attagene cis-factorial HIF1a reporter transcription; actives raise or lower the signal
Sequence of Hypoxia-inducible factor 1-alpha (Homo sapiens) (Q16665 whole entry, looked up): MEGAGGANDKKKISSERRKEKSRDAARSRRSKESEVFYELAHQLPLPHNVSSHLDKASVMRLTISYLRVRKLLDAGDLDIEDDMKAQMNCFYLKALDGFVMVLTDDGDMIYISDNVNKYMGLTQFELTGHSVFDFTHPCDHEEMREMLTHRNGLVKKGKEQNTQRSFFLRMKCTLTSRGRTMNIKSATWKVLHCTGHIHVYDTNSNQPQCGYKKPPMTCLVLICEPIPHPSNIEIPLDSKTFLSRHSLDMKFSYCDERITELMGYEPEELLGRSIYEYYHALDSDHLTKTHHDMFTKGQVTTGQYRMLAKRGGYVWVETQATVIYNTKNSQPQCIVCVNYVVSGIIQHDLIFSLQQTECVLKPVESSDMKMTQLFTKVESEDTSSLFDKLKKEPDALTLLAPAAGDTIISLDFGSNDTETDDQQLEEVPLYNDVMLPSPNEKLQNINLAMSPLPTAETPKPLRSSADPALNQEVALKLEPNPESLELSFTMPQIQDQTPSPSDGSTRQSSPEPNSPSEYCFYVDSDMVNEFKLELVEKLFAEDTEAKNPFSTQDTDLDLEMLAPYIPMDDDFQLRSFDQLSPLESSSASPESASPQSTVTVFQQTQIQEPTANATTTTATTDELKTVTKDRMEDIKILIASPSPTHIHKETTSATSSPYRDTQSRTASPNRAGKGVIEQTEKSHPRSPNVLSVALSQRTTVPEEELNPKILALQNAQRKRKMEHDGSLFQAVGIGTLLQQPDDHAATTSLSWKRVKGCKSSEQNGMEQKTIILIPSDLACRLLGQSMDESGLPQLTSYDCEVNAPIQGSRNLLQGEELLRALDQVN
How it was run: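 Activity is fitted in both directions relative to DMSO. Reporter transcripts are read by RT-PCR, fluorescent primer extension and capillary electrophoresis after 24 h chemical treatment. The cells are HepG2 carrying transiently transfected cis-element-driven reporter units responding to endogenous factors.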

[10] = target: Heat shock factor protein 1 (Homo sapiens) (UniProt Q00613); experiment: ATG_HSE_CIS: Attagene CIS-FACTORIAL HepG2 Assay for human Heat Shock Transcription Factor 1 (HSE) (AID 2282953); settings: HepG2 HSE cis-reporter, Attagene RNA transcription; actives raise or lower the signal
Sequence of Heat shock factor protein 1 (Homo sapiens) (Q00613 whole entry, looked up): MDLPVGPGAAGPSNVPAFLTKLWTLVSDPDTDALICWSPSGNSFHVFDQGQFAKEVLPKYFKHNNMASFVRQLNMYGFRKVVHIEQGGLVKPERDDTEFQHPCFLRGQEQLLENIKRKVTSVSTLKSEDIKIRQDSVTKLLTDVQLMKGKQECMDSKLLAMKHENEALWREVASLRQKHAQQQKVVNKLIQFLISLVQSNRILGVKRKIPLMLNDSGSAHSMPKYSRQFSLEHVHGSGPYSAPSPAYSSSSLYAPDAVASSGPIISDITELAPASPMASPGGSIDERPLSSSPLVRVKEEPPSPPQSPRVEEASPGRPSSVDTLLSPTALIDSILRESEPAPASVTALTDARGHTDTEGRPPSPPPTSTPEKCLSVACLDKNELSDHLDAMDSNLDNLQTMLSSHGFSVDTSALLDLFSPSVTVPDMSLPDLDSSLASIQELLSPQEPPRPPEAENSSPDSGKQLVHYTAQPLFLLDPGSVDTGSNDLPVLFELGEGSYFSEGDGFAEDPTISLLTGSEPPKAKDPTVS
How it was run: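 Using HepG2 with transfected cis-driven reporter constructs, compound effects on endogenous factor activity are scored as reporter mRNA change at 24 h. Detection: RT-PCR, HpaI digestion, capillary electrophoresis; bidirectional fitting to DMSO.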

[11] = ATG_MRE_CIS: Attagene CIS-FACTORIAL HepG2 Assay for human Metal Responsive Element (MRE) (AID 2282954); settings: HepG2 MRE cis-reporter transcription, Attagene multiplex; actives raise or lower the signal
How it was run: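 HepG2 cells transiently transfected with multiple cis-element reporter units measure endogenous MTF1-driven transcription. After 24 h compound exposure, reporter mRNA is quantified by RT-PCR with 6-FAM labelling, HpaI digestion and capillary electrophoresis; bidirectional fits versus DMSO.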

[12] = ATG_PBREM_CIS: Attagene CIS-FACTORIAL HepG2 Assay for human Phenobarbital-responsive Enhancer Module (PBREM) (AID 2282955); settings: HepG2 PBREM cis-reporter, Attagene multiplexed transcription; actives raise or lower the signal
How it was run: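 Endogenous transcription factor activity was read from reporter transcripts in transiently transfected human HepG2 liver cells after 24 h dosing. RT-PCR products were fluorescently labelled, HpaI-cut and sized by capillary electrophoresis; activity fitted bidirectionally against DMSO baseline.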

[13] = target: Paired box protein Pax-6 (Homo sapiens) (UniProt P26367); experiment: ATG_Pax6_CIS: Attagene CIS-FACTORIAL HepG2 Assay for human Paired Box 6 (PAX6) (AID 2282956); settings: HepG2 CIS-FACTORIAL PAX6 reporter transcription, RNA readout; actives raise or lower the signal
Sequence of Paired box protein Pax-6 (Homo sapiens) (P26367 whole entry, looked up): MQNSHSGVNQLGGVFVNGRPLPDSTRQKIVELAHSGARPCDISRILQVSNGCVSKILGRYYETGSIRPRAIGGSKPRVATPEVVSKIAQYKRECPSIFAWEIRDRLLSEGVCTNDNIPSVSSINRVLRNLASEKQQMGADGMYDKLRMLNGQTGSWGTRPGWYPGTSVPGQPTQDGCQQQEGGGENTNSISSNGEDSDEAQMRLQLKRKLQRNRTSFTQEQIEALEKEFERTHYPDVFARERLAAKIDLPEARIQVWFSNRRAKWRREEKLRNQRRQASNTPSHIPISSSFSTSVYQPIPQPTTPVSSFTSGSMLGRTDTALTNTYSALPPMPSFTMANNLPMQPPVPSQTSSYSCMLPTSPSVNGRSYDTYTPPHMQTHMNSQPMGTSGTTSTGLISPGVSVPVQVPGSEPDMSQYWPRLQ
How it was run: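 After twenty-four hours of chemical exposure, transfected HepG2 cells are harvested for RNA. Cis-promoter reporter transcripts are amplified, fluorescently labelled and sized by capillary electrophoresis, with gain and loss of signal scored against DMSO.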

[14] = ATG_PXRE_CIS: Attagene CIS-FACTORIAL HepG2 Assay for human Pregnane X Receptor Element (PXRE) (AID 2282957); settings: HepG2 Attagene CIS-FACTORIAL PXRE reporter, mRNA; actives raise or lower the signal
How it was run: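 Transiently transfected HepG2 cells were dosed and incubated for 24 h. RNA was then isolated, DNase-treated, reverse-transcribed and reporter sequences amplified. Labeled, HpaI-digested fragments were quantified by capillary electrophoresis against DMSO.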

[15] = ATG_ERE_CIS: Attagene CIS-FACTORIAL HepG2 Assay for Estrogen Response Element (ERE) (AID 2282940); settings: HepG2 ERE cis-reporter, Attagene RNA transcript; actives raise or lower the signal
How it was run: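 Measuring endogenous transcription factor output, the assay doses transfected HepG2 cells for 24 hours and quantifies reporter transcripts by fluorescent RT-PCR and capillary electrophoresis, with DMSO as baseline.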

[16] = ATG_FoxO_CIS: Attagene CIS-FACTORIAL HepG2 Assay for human Forkhead box O (FoxO) (AID 2282943); settings: HepG2 Attagene cis-reporter, FoxO element, mRNA; actives raise or lower the signal
How it was run: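 Values reflect reporter mRNA induction or loss in HepG2 cells 24 h post-dosing, fitted bidirectionally with DMSO as negative control and baseline. Detection used RT-PCR and fluorescence capillary electrophoresis.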

[17] = target: Bile acid receptor (Homo sapiens) (UniProt Q96RI1); experiment: ATG_IR1_CIS: Attagene CIS-FACTORIAL HepG2 Assay for human Nuclear Receptor Subfamily 1 Group H Member 4 (NR1H4), IR1 submotif (AID 2282946); settings: IR1 reporter transcription, actives raise or lower the signal
Sequence of Bile acid receptor (Homo sapiens) (Q96RI1 whole entry, looked up): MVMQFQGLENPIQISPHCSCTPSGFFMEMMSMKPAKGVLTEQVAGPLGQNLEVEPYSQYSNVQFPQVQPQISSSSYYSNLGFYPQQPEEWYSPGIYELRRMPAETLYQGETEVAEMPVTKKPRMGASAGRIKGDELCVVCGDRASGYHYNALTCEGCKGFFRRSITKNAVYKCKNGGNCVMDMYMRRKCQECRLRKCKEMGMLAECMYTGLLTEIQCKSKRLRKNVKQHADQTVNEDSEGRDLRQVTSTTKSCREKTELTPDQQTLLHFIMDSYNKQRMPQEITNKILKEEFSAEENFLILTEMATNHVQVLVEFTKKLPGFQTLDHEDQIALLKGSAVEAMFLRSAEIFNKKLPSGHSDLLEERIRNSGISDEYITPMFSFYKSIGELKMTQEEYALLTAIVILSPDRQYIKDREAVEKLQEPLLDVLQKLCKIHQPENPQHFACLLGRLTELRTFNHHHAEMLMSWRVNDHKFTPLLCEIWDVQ
How it was run: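 Transient MRTU transfection, HepG2; 24 h dosing; RNA → RT-PCR → 6-FAM primer extension → HpaI digest → capillary electrophoresis fluorescence. Gain/loss of signal fitted relative to DMSO.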

[18] = ATG_GRE_CIS: Attagene CIS-FACTORIAL HepG2 Assay for human Glucocorticoid Response Elements (GRE) (AID 2282947); settings: HepG2 GRE cis-reporter, Attagene multiplex mRNA; AC50: actives raise or lower the signal unless noted; outcome: actives raise or lower the signal unless noted
How it was run: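 HepG2 cells transiently transfected with multiple cis-promoter reporter units measure endogenous TF activity; 24 h compound exposure. Reporter mRNA quantified by RT-PCR, FAM labelling, HpaI digestion and capillary electrophoresis; bidirectional fit vs DMSO baseline.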

[19] = ATG_ISRE_CIS: Attagene CIS-FACTORIAL HepG2 Assay for human Interferon Regulatory Factor 1 (IRF1) binding to an Interferon-Stimulated Response Element (ISRE) (AID 2282948); settings: HepG2 ISRE cis-reporter (Attagene), mRNA transcription readout; actives raise or lower the signal
How it was run: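 Quantitation relies on labelled RT-PCR fragments separated by capillary electrophoresis. Human HepG2 cells bearing cis-promoter reporter constructs were treated 24 h; DMSO served as baseline for bidirectional fitting.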

[20] = target: Hepatocyte nuclear factor 6 (Homo sapiens) (UniProt Q9UBC0); experiment: ATG_HNF6_CIS: Attagene CIS-FACTORIAL HepG2 Assay for human Hepatocyte Nuclear Factor 6 (HNF6) (AID 2282952); settings: HepG2 Attagene cis-factorial HNF6 reporter transcription; actives raise or lower the signal
Sequence of Hepatocyte nuclear factor 6 (Homo sapiens) (Q9UBC0 whole entry, looked up, the tested form may be a part): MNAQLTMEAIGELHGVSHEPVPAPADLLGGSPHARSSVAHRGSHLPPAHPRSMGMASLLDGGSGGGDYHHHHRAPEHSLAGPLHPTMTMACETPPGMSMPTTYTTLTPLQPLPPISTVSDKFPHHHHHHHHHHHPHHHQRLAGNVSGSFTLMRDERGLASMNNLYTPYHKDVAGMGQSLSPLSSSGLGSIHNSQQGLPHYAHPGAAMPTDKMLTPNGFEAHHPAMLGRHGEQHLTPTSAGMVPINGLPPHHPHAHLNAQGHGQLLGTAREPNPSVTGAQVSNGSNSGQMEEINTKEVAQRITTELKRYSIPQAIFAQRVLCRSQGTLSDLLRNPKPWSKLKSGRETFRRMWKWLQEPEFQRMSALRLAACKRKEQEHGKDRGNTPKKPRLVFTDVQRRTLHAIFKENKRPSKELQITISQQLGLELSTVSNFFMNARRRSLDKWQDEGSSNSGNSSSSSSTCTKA
How it was run: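 Reporter mRNA induction or loss in HepG2 after 24 h exposure; transient cis-MRTU transfection; fragments quantified by capillary electrophoresis; bidirectional analysis, DMSO as negative control.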

Measured: AC50

O=C1OC2(c3ccccc31)c1cc(I)c(O)c(I)c1Oc1c2cc(I)c(O)c1I
inactive: [1] | [2] | [3] | [4] | [5] | [6] | [7] | [8] | [9] | [10] | [11] | [12] | [13]
active: [1] 36.1 µM and 29.8 µM | [4] 29.9 µM | [9] 21.2 µM and 34.4 µM | [11] 36.3 µM and 35.2 µM | [12] 21 µM and 18.6 µM | [13] 37.6 µM | [14] 12.8 µM and 4.37 µM and 8.03 µM

C[C@]12CC[C@@H]3c4ccc(O)cc4CC[C@H]3[C@@H]1CC[C@@H]2OC(=O)CCC1CCCC1
inactive: [1] | [2] | [3] | [4] | [5] | [17] | [18] | [19] | [8] | [9] | [10] | [11] | [12] | [13]
active: [15] 0.0823 µM | [16] 177 µM | [6] 100 µM | [7] 164 µM | [20] 125 µM | [14] 3.89 µM

CCOC=C(C(=O)OCC)C(=O)OCC
inactive: [1] | [2] | [15] | [3] | [4] | [16] | [5] | [6] | [17] | [18] | [19] | [7] | [8] | [9] | [20] | [10] | [11] | [12] | [13]
active: [14] 27.6 µM
